SW480 rerep: induces DNA re-replication in SW480 colon adenocarcinoma cells. SW480 DNA re-replication, Hoechst DNA content imaging, 48 h. Potency, µM (top dose mostly 46.1 µM), inactives show at the top dose re-replication activation, hits mostly activators. 340,000 tested, 1.8% active; also: % of control where 0% means no effect; nearly all actives have a fitted effect of over 55% in size
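Per well, 250 cells were exposed to pinned compound for 48 hr. Nuclear DNA was visualised with Hoechst (40 min, 37 C) and total object intensity recorded by fluorescence scanning.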
KB-V1 cytotox: kills drug-selected multidrug resistant KB-V1 cells | KB-V1 MDR cells viability, CellTiter-Glo, 72 h | 400,000 tested, 3.4% active | Potency, µM (series often up to 46.1 µM), actives largely listed as cytotoxic | AID 1347076; also: % is scaled to controls: 0 for no effect and ±100 for the full control effect; nearly all actives have a fitted effect of over 60% in size
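Luminescent ATP read-out (CellTiter-Glo, 10 min) measures survival of drug-selected KB-V1 MDR cells after 72 h, 37 degrees C compound exposure. Medium: phenol-red-free DMEM, 10% FBS. Values from fitted concentration-response curves.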
MCF10A rerep: induces DNA re-replication in MCF 10a normal breast cells | AID 624296 | 350,000 tested, 2.9% active | Potency, µM (series often up to 46.1 µM), for the others: top-dose activity, positive = re-replication, actives largely listed as activators | MCF 10A DNA re-replication, Hoechst nuclear intensity, 48 h; also: % of control where 0% means no effect; nearly all actives have a fitted effect of over 50% in size
HT1080NT lethal: kills 2HG-producing HT-1080-NT fibrosarcoma cells; HT-1080-NT fibrosarcoma viability, CellTiter-Glo ATP luminescence, 48 h; Potency, µM (series often up to 46.1 µM), inactives show at the top dose activity, negative = less viability, usual class: cytotoxic; 360,000 tested, 1.6% active; AID 686970;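 also: NT is the 2HG producing partner of a matched IDH1 knockdown line; 0% = DMSO-treated cells and -100% = media-only wells without cells; nearly all actives have a fitted effect of over 55% in size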
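Read-out is CellTiter-Glo luminescence after 10 minutes at room temperature, following 48 hours' compound treatment of HT-1080-NT cells (750 cells/well, RPMI, 5% FBS, 37 degrees C).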
HT1080 IDH1KD tx: kills HT-1080 cells with IDH1 knockdown. Potency, µM (series often up to 46.1 µM), inactives show top-dose activity, negative = toxicity, actives largely listed as cytotoxic. HT-1080 IDH1 knockdown viability, ATP luminescence, 48 h. AID 686971. 360,000 tested, 2% active;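 also: 0% = DMSO wells and -100% = cell-free medium wells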
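Luminescent ATP read-out (CellTiter-Glo, 10 min at room temperature) after 48 h compound exposure at 37 °C gave viability of IDH1-knockdown HT-1080 cells. Activity was normalised to DMSO and cell-free wells, then fitted as concentration-response curves.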
KB-3-1 tox: kills parental KB-3-1 adenocarcinoma cells. KB-3-1 viability, CellTiter-Glo ATP luminescence, 72 h. Potency, µM (highest dose often 46.1 µM), hits mostly cytotoxic. 400,000 tested, 1.4% active; also: % is scaled to controls: 0 for no effect and ±100 for the full control effect; nearly all actives have a fitted effect of over 60% in size
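Using CellTiter-Glo luminescence, growth of non-resistant KB-3-1 adenocarcinoma cells is assessed 72 h after pin-tool compound addition at 37 °C. Normalized responses across the concentration series yield fitted curves.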
* = called active by the depositor; [ ] = dose if it differs, or a comment. The list is not random: actives were taken first. Their share in the collection is about 8%. Calls follow the shape of the dose curve; as a rule, active = well fitted curve in the direction sought with a large enough effect; inconclusive = small, poorly fitted or top-dose-only effect, or another doubt; inactive = no such curve, though single readings can be large; an effect the other way counts as inactive or inconclusive. Potency is read from the fitted curve at half-maximal effect.

Screening Cc1ncnc2nc[nH]c12 returned KB-V1 cytotox 10.3µM* and KB-3-1 tox 3.26µM*.
Cc1nn2c(NCCCn3ccnc3)cc(C(C)C)nc2c1-c1ccccc1 was read as SW480 rerep -35.4%, KB-V1 cytotox inconclusive, MCF10A rerep -9.0%, HT1080NT lethal 14.6µM*, HT1080 IDH1KD tx inconclusive and KB-3-1 tox inactive.
COc1ccc(NC(=O)/C(C#N)=C/C=C/c2ccco2)cc1 was read as SW480 rerep 8.2µM*, KB-V1 cytotox 13µM*, MCF10A rerep 14.6µM*, HT1080NT lethal inconclusive, HT1080 IDH1KD tx inconclusive and KB-3-1 tox 7.31µM*.
CCOC(=O)[C@H]1[C@H]2COc3ccc(Br)cc3[C@@H]2N2C(=O)c3ccc(C)cc3NC(=O)[C@@]12C was read as SW480 rerep -1.9%, KB-V1 cytotox inactive, MCF10A rerep inconclusive, HT1080NT lethal -11.2%, HT1080 IDH1KD tx -14.2% and KB-3-1 tox inactive.
CCc1ccc(-n2nc3ccc(NC(=O)c4cc(Cl)c(OC)c(Cl)c4)cc3n2)cc1 was read as KB-V1 cytotox inactive and KB-3-1 tox inactive.
For COc1ccc(-c2cc(C(F)(F)F)n3nc(C(=O)Nc4cc(C)ccc4C)cc3n2)cc1 the results were KB-V1 cytotox inactive and KB-3-1 tox inconclusive.
For COc1ccc(C(=O)Nc2cccc(C(C)=O)c2)cc1S(=O)(=O)N1CCOCC1 the results were SW480 rerep -5.3%, KB-V1 cytotox inactive, MCF10A rerep 1.7%, HT1080NT lethal 1.8%, HT1080 IDH1KD tx -4.5% and KB-3-1 tox inactive.
Screening CCN(CC)CCCNC(=O)c1ccc(Cn2c(SCc3ccccc3)nc3cccnc32)cc1 returned KB-V1 cytotox inactive and KB-3-1 tox inactive.
Screening Cc1[nH]nc(-c2ccc(OCc3cnn(-c4ccccc4)c3)c(C)c2O)c1Oc1ccccc1 returned SW480 rerep inconclusive, KB-V1 cytotox inactive, MCF10A rerep 16.4µM*, HT1080NT lethal 20.6µM*, HT1080 IDH1KD tx 16.4µM* and KB-3-1 tox 20.6µM*.
`C/C(=N\NC(=O)c1ccccc1O)c1ccc(NC(=O)Cc2ccccc2)cc1` gave SW480 rerep 11.6µM*, KB-V1 cytotox 16.4µM*, MCF10A rerep -2.2%, HT1080NT lethal -1.2%, HT1080 IDH1KD tx 0.4% and KB-3-1 tox inconclusive.
`COc1ccc(C(=O)COC(=O)CCCC(=O)Nc2ccc(C(C)=O)cc2)cc1` gave KB-V1 cytotox inactive and KB-3-1 tox inactive.
`CCOC(OCC)c1cn(Cc2ccc(C(=O)c3ccccc3)cc2)nn1` gave SW480 rerep 126.8%, KB-V1 cytotox inconclusive, MCF10A rerep inconclusive, HT1080NT lethal inconclusive, HT1080 IDH1KD tx inconclusive and KB-3-1 tox 18.4µM*.
`Cc1noc(-c2ccccc2OCC(=O)Nc2ccccc2[N+](=O)[O-])n1` gave KB-V1 cytotox inactive and KB-3-1 tox inactive.
Screening CCCCCC(=O)N1CCN(S(=O)(=O)c2ccc3c(c2)OCCO3)CC1 returned SW480 rerep -1.9%, KB-V1 cytotox inconclusive, MCF10A rerep 12.4%, HT1080NT lethal -0.7%, HT1080 IDH1KD tx -19.4% and KB-3-1 tox inactive.
`COc1cc(-c2c(-c3ccsc3)sc3ccccc23)cc(OC)c1OC` gave SW480 rerep -2.6%, KB-V1 cytotox inactive, MCF10A rerep inconclusive, HT1080NT lethal -12.9%, HT1080 IDH1KD tx -9.0% and KB-3-1 tox inactive.
For CCN(CC)C(=O)[C@H]1C[C@H](CC(=O)NC/C=C(\C)CCC=C(C)C)C(=O)N2CCc3c([nH]c4cc(-c5ccco5)ccc34)[C@]12C the results were SW480 rerep 17.3%[9.22 µM], KB-V1 cytotox inconclusive, MCF10A rerep 20.6µM*, HT1080NT lethal inconclusive, HT1080 IDH1KD tx inconclusive and KB-3-1 tox inconclusive.
`COCCN1CCC(CNCc2cn(-c3cc(C)ccc3C)nc2-c2ccccc2)C1` (stereo not given) gave SW480 rerep 11.6%, KB-V1 cytotox inactive, MCF10A rerep inconclusive, HT1080NT lethal 25.9µM*, HT1080 IDH1KD tx inconclusive and KB-3-1 tox inactive.
Cc1ccc(-c2nnc(SCC(=O)N(C)C)nc2-c2ccc(C)cc2)cc1 was read as SW480 rerep -1.9%, KB-V1 cytotox inconclusive, MCF10A rerep 18.6%, HT1080NT lethal 3.2%, HT1080 IDH1KD tx -1.5% and KB-3-1 tox inactive.
C=CCn1cccc(C(=O)Nc2ccc(OC)c(Cl)c2)c1=O was read as SW480 rerep 25.3%, KB-V1 cytotox inconclusive, MCF10A rerep 10.8%, HT1080NT lethal -0.3%, HT1080 IDH1KD tx -2.5% and KB-3-1 tox inactive.
Screening c1ccc2c(c1)c1ccccc1n1c(-c3ccc4c(c3)OCO4)nnc21 returned SW480 rerep -2.2%, KB-V1 cytotox 20.6µM*, MCF10A rerep -0.7%, HT1080NT lethal 0.0%, HT1080 IDH1KD tx -0.5% and KB-3-1 tox inconclusive.
Screening COc1cccc(C2CN(c3ccc(F)cc3F)N=C2c2cccs2)c1OC (stereo not given) returned SW480 rerep 4.11µM*, KB-V1 cytotox inactive, MCF10A rerep inconclusive, HT1080NT lethal -12.3%, HT1080 IDH1KD tx -2.6% and KB-3-1 tox inactive.
For CCN(CC)CCNc1ccc(CO)c2sc3ccccc3c(=O)c12 the results were SW480 rerep inconclusive, KB-V1 cytotox inconclusive, MCF10A rerep inconclusive, HT1080NT lethal 11.6µM*, HT1080 IDH1KD tx 20.6µM* and KB-3-1 tox 16.4µM*.
For Cc1cccc(OC2(c3ccccc3)OC(=O)c3ccccc32)c1C (stereo not given) the results were SW480 rerep inconclusive, KB-V1 cytotox 14.6µM*, MCF10A rerep 3.8%, HT1080NT lethal -4.0%, HT1080 IDH1KD tx -23.1% and KB-3-1 tox inactive.
`Cc1cccc(N2CCN(S(=O)(=O)c3ccc4c(c3)C(C)(C)C(=O)N4C)CC2C)c1` (stereo not given) gave SW480 rerep -7.4%, KB-V1 cytotox inactive, MCF10A rerep 1.3%, HT1080NT lethal -16.0%, HT1080 IDH1KD tx -0.2% and KB-3-1 tox inactive.
`Cc1cc(C)c2nc(C(F)(F)F)nc(N3CCN(C(=O)c4ccco4)CC3)c2c1` gave SW480 rerep -5.3%, KB-V1 cytotox 11.6µM*, MCF10A rerep inconclusive, HT1080NT lethal -9.8%, HT1080 IDH1KD tx -0.3% and KB-3-1 tox inactive.
